Measured values: PubChem BioAssay (NCATS)
Inconclusive results are not listed. Calls of active or inactive are those of the source. Calls follow the shape of the dose curve; as a rule, active = well fitted inhibition curve with a large enough effect; inconclusive = small, poorly fitted or top-dose-only effect; inactive = flat fitted curve, though single readings scatter.

Assays:
[1] = qHTS profiling for inhibitors of Plasmodium falciparum proliferation (AID 504749); also: nearly all actives have a fitted effect of over 60% in size;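 as to activity, negative = inhibition: 0% = DMSO vehicle and full inhibition = artemisinin control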; conditions: P. falciparum in erythrocytes, SYBR Green DNA, 72 h
Method in brief: (§1)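 SYBR Green fluorescence of parasite DNA, read after lysis and overnight dark incubation, measured growth over 72 h in erythrocyte culture at 0.3% parasitemia and 2.5% hematocrit. Data normalised to DMSO and 0.29 uM artemisinin, with plate-drift correction.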

3D7 = test: as above; conditions: P. falciparum in erythrocytes, SYBR Green DNA, 72 h; series mostly up to 28.7 µM
Method in brief: as §1

7G8 = test: as above; conditions: P. falciparum in erythrocytes, SYBR Green DNA, 72 h; series mostly up to 28.7 µM
Method in brief: as §1

AA1029 = test: as above; conditions: P. falciparum in erythrocytes, SYBR Green DNA, 72 h; series mostly up to 28.7 µM
Method in brief: as §1

AS120 = test: as above; conditions: P. falciparum in erythrocytes, SYBR Green DNA, 72 h; series mostly up to 28.7 µM
Method in brief: as §1

ATS189 = test: as above; conditions: P. falciparum in erythrocytes, SYBR Green DNA, 72 h; series mostly up to 28.7 µM
Method in brief: as §1

[2] = at 28.7 µM (top of the series), parasite line A
[3] = at 28.7 µM (top of the series), parasite line B
Potency is read from the fitted curve at half-maximal effect.

CCCCCl
inactive: activity, negative = inhibition [1, 2] 1.32% | activity, negative = inhibition [1, 3] 10.6% | Potency (3D7) | Potency (7G8) | Potency (AA1029) | Potency (AS120) | Potency (ATS189)

N#CC1(N2CCCCC2)CCCCC1
inactive: activity, negative = inhibition [1, 2] 7.09% | activity, negative = inhibition [1, 3] 1.5% | Potency (3D7) | Potency (7G8) | Potency (AA1029) | Potency (AS120) | Potency (ATS189)

C=CCN1CCC23c4c5ccc(O)c4O[C@H]2C(=O)CC[C@@]3(O)C1C5 (stereo partly specified)
inactive: activity, negative = inhibition [1, 2] 8.48% | activity, negative = inhibition [1, 3] -7.58% | Potency (3D7) | Potency (7G8) | Potency (AA1029) | Potency (AS120) | Potency (ATS189)

C=CCN(C1=NCCN1)c1c(Cl)cccc1Cl
inactive: activity, negative = inhibition [1, 2] 11.1% | activity, negative = inhibition [1, 3] 1.37% | Potency (3D7) | Potency (7G8) | Potency (AA1029) | Potency (AS120) | Potency (ATS189)

CCC1(c2ccccc2)C(=O)NC(=O)N(C(=O)c2ccccc2)C1=O (stereo unspecified)
inactive: activity, negative = inhibition [1, 2] -16% | activity, negative = inhibition [1, 3] 9.27% | Potency (3D7) | Potency (AA1029) | Potency (AS120) | Potency (ATS189)
active: Potency (7G8) 10 µM

COC1=CC=C2[C@H]3Cc4ccc(OC)c5c4[C@@]2(CCN3C)[C@H]1O5
inactive: activity, negative = inhibition ([1]; at 12.8 µM (top of the series), parasite line A) -6.15% | activity, negative = inhibition ([1]; at 12.8 µM (top of the series), parasite line B) 12.3% | Potency (3D7) | Potency (7G8) | Potency (AA1029) | Potency (AS120) | Potency (ATS189)

O=c1[nH]c(=O)n(Cl)c(=O)n1Cl
inactive: activity, negative = inhibition [1, 2] -5.08% | activity, negative = inhibition [1, 3] 11.2% | Potency (3D7) | Potency (7G8) | Potency (AA1029) | Potency (AS120) | Potency (ATS189)

C[N+]1(C)CCCCC1COC(=O)C(O)(c1ccccc1)c1ccccc1 (stereo unspecified)
inactive: activity, negative = inhibition [1, 2] -21.5% | activity, negative = inhibition [1, 3] -9.17% | Potency (3D7) | Potency (7G8) | Potency (AA1029) | Potency (AS120) | Potency (ATS189)

ClC(Cl)(Cl)Cl
inactive: activity, negative = inhibition [1, 2] 12.6% | activity, negative = inhibition [1, 3] 5.77% | Potency (3D7) | Potency (7G8) | Potency (AA1029) | Potency (AS120) | Potency (ATS189)

CCOC(=O)c1ccccc1C(=O)OCC
inactive: activity, negative = inhibition [1, 2] 8.38% | activity, negative = inhibition [1, 3] -4.32% | Potency (3D7) | Potency (7G8) | Potency (AA1029) | Potency (AS120) | Potency (ATS189)

CC(=O)OC1CN2CCC1CC2 (stereo unspecified)
inactive: activity, negative = inhibition [1, 2] -1.93% | activity, negative = inhibition [1, 3] 13.1% | Potency (3D7) | Potency (7G8) | Potency (AA1029) | Potency (AS120) | Potency (ATS189)

C[CH2][Hg][S]c1ccccc1C(=O)O
active: Potency ([1]; parasite line A) 2.82 µM | Potency ([1]; parasite line B) 3.16 µM | Potency (3D7) 1.78 µM | Potency (7G8) 1.12 µM | Potency (AA1029) 3.16 µM | Potency (AS120) 3.16 µM | Potency (ATS189) 3.55 µM

COCC(C)N(C(=O)CCl)c1c(C)csc1C (stereo unspecified)
inactive: activity, negative = inhibition [1, 2] 7.86% | activity, negative = inhibition [1, 3] -2.46% | Potency (3D7) | Potency (7G8) | Potency (AA1029) | Potency (AS120) | Potency (ATS189)

Oc1cc(Cl)c(Cl)cc1Cl
inactive: activity, negative = inhibition [1, 2] 4.1% | activity, negative = inhibition [1, 3] -8.4% | Potency (3D7) | Potency (AA1029) | Potency (AS120) | Potency (ATS189)
active: Potency (7G8) 11.2 µM

O=C1CCO1
inactive: activity, negative = inhibition [1, 2] -3.97% | activity, negative = inhibition [1, 3] -7.7% | Potency (3D7) | Potency (7G8) | Potency (AA1029) | Potency (AS120) | Potency (ATS189)

[O]=[Cd]
inactive: activity, negative = inhibition [1, 2] 10.1% | activity, negative = inhibition [1, 3] 8.29% | Potency (3D7) | Potency (7G8) | Potency (AA1029) | Potency (AS120) | Potency (ATS189)

S=C(S)N1CCNCC1
inactive: activity, negative = inhibition [1, 2] 5.54% | activity, negative = inhibition [1, 3] 4.75% | Potency (3D7) | Potency (7G8) | Potency (AA1029) | Potency (AS120) | Potency (ATS189)

CN1CCCC(=C(c2cccs2)c2cccs2)C1
inactive: activity, negative = inhibition [1, 3] -19.2% | Potency (3D7)

c1cc2c(c(NC3=NCCN3)c1)CCCC2
inactive: activity, negative = inhibition [1, 2] -15.6% | activity, negative = inhibition [1, 3] -7.85% | Potency (3D7) | Potency (AA1029) | Potency (AS120) | Potency (ATS189)

CCCCCCCCOC(=O)c1ccccc1C(=O)OCCCCCCCC
inactive: activity, negative = inhibition [1, 2] 10.9% | activity, negative = inhibition [1, 3] -23.5% | Potency (3D7) | Potency (AA1029) | Potency (AS120) | Potency (ATS189)

CCNC(C)Cc1cccc(C(F)(F)F)c1 (stereo unspecified)
inactive: activity, negative = inhibition [1, 2] 6.39% | Potency (3D7) | Potency (7G8) | Potency (AA1029) | Potency (AS120) | Potency (ATS189)

c1ccc2cc(CC3=NCCN3)ccc2c1
inactive: activity, negative = inhibition [1, 2] 3.45% | activity, negative = inhibition [1, 3] -0.535% | Potency (3D7) | Potency (AA1029) | Potency (AS120) | Potency (ATS189)

c1ccc2sc(SNC3CCCCC3)nc2c1
inactive: activity, negative = inhibition [1, 2] 7.11% | activity, negative = inhibition [1, 3] 2.42% | Potency (3D7) | Potency (AA1029) | Potency (AS120) | Potency (ATS189)
